# KKLEB tox = cytotoxicity in KKLEB CF airway cells, primary screen, cytotoxicity control for CF NF-kB inhibitor project, cell-based, uHTS, fluorescence assay plates; KKLEB CF airway cells viability, ATPlite luminescence, overnight; hits give low values; cells stimulated with P. aeruginosa culture filtrate; activity change (cytotoxicity), % at 5 µM; hit rate 0.36% among 360,000; AID 602141, 2011;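 active = corrected activity change at or below -50% at 5 µM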
# MITF TRPM1 inh = inhibitors of MITF-dependent TRPM1 promoter reporter, primary screen, cell-based, SK-MEL-5, single point, luciferase; hit rate 0.83% among 330,000; inhibition, % at 12.5 µM; SK-MEL-5 TRPM1 promoter luciferase, 24 h;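 active = mean inhibition across replicates of 60% or more, whatever share of single replicates reaches that level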
# CF NFkB block = inhibitors of PAF-induced NF-kB signaling, primary screen, cell-based, GFP fluorescence, uHTS | KKLEB NF-kB-GFP reporter, GFP fluorescence overnight | inhibition, % at 5 µM | hit rate 0.86% among 360,000;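 active = at least 50% inhibition at 5 µM, scaled per plate between neutral and stimulator controls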;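 also: PAF is a Pseudomonas aeruginosa culture filtrate used as stimulus; plate controls were PAF-stimulated DMSO wells for no effect and unstimulated DMSO wells for full effect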
# Peg3 prom inh = Peg3 promoter-driven luciferase inhibitors, primary screen, cell-based, HeLa, luciferase luminescence. inhibition, % at 20 µM. HeLa PEG-Prom luciferase reporter, overnight. AID 588405, 2011. hit rate 1.7% among 360,000;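 active = inhibition of at least 50% at 20 µM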
# EBV LMP1 NFkB = EBV LMP1-driven NF-kappaB luciferase reporter inhibitors, primary screen, cell-based, luminescence, single point. LMP1-induced NF-kappaB luciferase reporter cells. hit rate 0.69% among 350,000. AID 504558, 2011. inhibition, % at 12.5 µM; in the data active = inhibition above about 41%;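 also: 0% = neutral control wells and 100% = reference inhibitor control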
# HIF-2a inh = HIF-2a reporter inhibitors, primary screen, luminescence, 786-0 RCC cells; inhibition, % at 18.8 µM; hit rate 0.72% among 360,000; AID 624352, 2012; 786-0 RCC cells HIF-2a reporter, luciferase luminescence, overnight;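 active = inhibition of the luminescence signal of 40% or more relative to plate controls, in a single-dose primary screen at 18.75 µM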
# Mdm2 MdmX conf = retested Mdm2-MdmX interaction blockers, confirmation, cell-based, luminescence, single concentration, set 2 | shares compounds with HIF-2a inh | inhibition, % at 8 µM | hit rate 99% among 740 | SaOS-2 split-luciferase Mdm2/MdmX complementation;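 active = mean inhibition of the luminescence signal across two replicates at or above 26 percent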
# Target sequence (O15151 whole entry, looked up): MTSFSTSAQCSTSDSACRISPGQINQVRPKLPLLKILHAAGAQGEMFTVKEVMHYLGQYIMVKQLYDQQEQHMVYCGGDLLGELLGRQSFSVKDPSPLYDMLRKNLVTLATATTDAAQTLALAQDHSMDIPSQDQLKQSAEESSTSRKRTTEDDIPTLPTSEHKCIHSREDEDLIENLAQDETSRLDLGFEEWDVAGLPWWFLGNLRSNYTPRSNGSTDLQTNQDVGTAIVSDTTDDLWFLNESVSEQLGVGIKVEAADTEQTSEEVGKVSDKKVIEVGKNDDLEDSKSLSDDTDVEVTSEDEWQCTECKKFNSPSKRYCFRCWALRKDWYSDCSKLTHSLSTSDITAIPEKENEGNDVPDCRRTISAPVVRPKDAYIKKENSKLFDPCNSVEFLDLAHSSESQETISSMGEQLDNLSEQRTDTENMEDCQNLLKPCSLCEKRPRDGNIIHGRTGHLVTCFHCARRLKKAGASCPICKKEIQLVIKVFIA
# Target sequence (Q00987 whole entry, looked up): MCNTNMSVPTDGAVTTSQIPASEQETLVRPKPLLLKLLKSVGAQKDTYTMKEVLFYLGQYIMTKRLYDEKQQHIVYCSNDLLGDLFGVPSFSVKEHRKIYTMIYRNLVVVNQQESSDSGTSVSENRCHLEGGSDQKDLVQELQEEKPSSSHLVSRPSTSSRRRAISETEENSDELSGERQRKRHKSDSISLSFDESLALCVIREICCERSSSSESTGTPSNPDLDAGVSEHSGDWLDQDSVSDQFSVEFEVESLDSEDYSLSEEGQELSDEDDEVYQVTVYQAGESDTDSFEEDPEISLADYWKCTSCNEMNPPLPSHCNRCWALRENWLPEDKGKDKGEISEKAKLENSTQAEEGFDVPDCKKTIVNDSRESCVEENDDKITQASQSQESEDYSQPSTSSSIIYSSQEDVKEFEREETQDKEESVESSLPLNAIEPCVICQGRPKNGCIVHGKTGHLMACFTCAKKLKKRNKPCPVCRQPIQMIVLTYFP
# HIF-2a inh conf = HIF-2a reporter inhibitor retest, confirmation, luminescence, 786-0 RCC cells. shares compounds with HIF-2a inh. HIF-2a luciferase reporter luminescence, overnight. inhibition, % at 18.8 µM. hit rate 56% among 1,800. AID 651580, 2012;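 active = mean inhibition across four replicates of at least 40 percent at the single tested concentration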
# HIF-1a counter = HIF-1a luciferase reporter signal reduction – MiaPaCa-2 cells, single concentration, counter-screen for HIF-2a inhibitor project, confirmation | shares compounds with HIF-2a inh | MiaPaCa-2 HIF-1a luciferase reporter, desferoxamine, overnight | inhibition, % at 18.8 µM | hit rate 72% among 1,800;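 active = mean inhibition of the reporter signal across four replicates at the single tested dose of 50% or more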
# An asterisk follows results filed as active; nt = no result given. Sampled rows, rich in hits. Any-hit rate of the full collection: about 3%.
SMILES,KKLEB tox,MITF TRPM1 inh,CF NFkB block,Peg3 prom inh,EBV LMP1 NFkB,HIF-2a inh,Mdm2 MdmX conf,HIF-2a inh conf,HIF-1a counter
Cc1cc2c(cc1C)-c1nnnn1C(N1CCCC1)C(=O)N2 (configuration not stated),nt,nt,nt,nt,nt,13.7,nt,nt,nt
COc1cc2oc(=O)cc(-c3ccc(-c4ccc(CO)cc4)cc3)c2c(OC)c1OC,-8.5,-16.2,74.9*,-18.4,12.7,4.0,83.5*,nt,nt
O=S1(=O)C=C(Sc2nnc(-c3ccccc3)o2)c2ccccc21,-71.5*,96.5*,97.2*,109.7*,7.7,95.5*,99.7*,nt,nt
COc1ccc(NC(=O)/C(C#N)=C/c2ccc(Sc3nncn3C)c([N+](=O)[O-])c2)cc1,-0.4,54.8,12.4,26.2,-2.2,43.2*,nt,23.9,21.1
CC(=O)Nc1ccc(CN2C(=O)C(CCc3ccccc3)ON=C2c2cnccn2)cc1 (configuration not stated),-0.9,nt,-18.0,-58.4,nt,-111.2,nt,nt,nt
CC(C)C1C(c2ccccc2)N(C)C(c2ccccc2)CC1(O)c1ccccc1 (configuration not stated),-3.4,-10.0,17.2,33.9,-16.7,53.2*,nt,2.1,28.9
Cc1ccoc1C(=O)Nc1ccc(CC(=O)O)cc1,-5.4,58.2,5.8,-23.0,44.3*,87.8*,nt,93.8*,50.8*
NNC(=O)c1cc2ccccc2cc1O,7.4,76.3*,7.7,38.7,51.2*,69.5*,nt,80.5*,74.5*
O=[N+]([O-])c1ccc(N=Nc2ncc[nH]2)cc1,-6.9,14.8,74.7*,107.4*,-76.3,-23.0,103.5*,nt,nt
C[C@@H]1CCCCO[C@@H](CN(C)Cc2ccc(C(F)(F)F)cc2)[C@@H](C)CN([C@H](C)CO)C(=O)c2cc(N(C)C)ccc2O1,4.0,nt,-6.0,12.6,4.0,-2.5,nt,nt,nt
Cc1nnc(NC(=O)c2nc(S(=O)(=O)Cc3ccccc3)ncc2Cl)s1,-30.8,34.6,82.7*,110.5*,25.1,64.3*,nt,8.9,105.9*
COc1ccc(CN2CCN(C(=O)c3ccccc3C(=O)c3ccccc3)CC2)cc1F,-1.9,nt,-21.0,13.3,1.2,7.2,nt,nt,nt
COc1ccc(/C=C2\SC(=O)N(CCCC(=O)Nc3cc(Cl)ccc3C(=O)O)C2=O)cc1,-2.1,89.2*,-4.3,76.1*,74.1*,89.5*,nt,98.2*,99.3*
CC(C)CC(N)c1csc(NC(=O)c2cc(C(C)(C)C)nn2Cc2ccccc2)n1 (configuration not stated),-21.2,nt,0.8,111.5*,nt,92.0*,nt,7.9,106.6*
CC(=O)Nc1cccc(-c2ccnc3c2CC(C)(C(=O)NCc2ccc(F)c(F)c2)O3)c1 (configuration not stated),-7.5,nt,32.1,11.4,nt,25.5,nt,nt,nt
COc1cc2ncc(S(=O)(=O)c3ccccc3)c(N3CCC4(CC3)OCCO4)c2cc1OC,6.1,19.5,16.9,24.0,7.9,40.2*,nt,21.7,98.4*
COc1ccc(/C=C2\SC(=O)N(CCCC(=O)Nc3ccc(C(=O)O)cc3)C2=O)cc1OC,1.2,-2.2,-18.2,10.5,-4.9,13.2,nt,nt,nt
[O-][N+](=Cc1c(Cl)cccc1Cl)CC1(O)CCCCC1,10.5,nt,-21.8,0.5,-1.5,8.2,nt,nt,nt
Cn1c(/C=C/c2ccc([N+](=O)[O-])o2)nc2ccccc2c1=O,-6.1,84.5*,-10.8,110.5*,87.7*,75.5*,102.5*,-6.5,104.7*
CCCCCc1ccc(OCCCC[n+]2ccccc2)c(CCCCC)c1,-28.0,86.7*,48.8,94.8*,55.2*,86.3*,nt,30.0,102.8*
CC(C)n1c(/C=C/[C@H](O)C[C@H](O)CC(=O)O)c(-c2ccc(F)cc2)c2ccccc21,-27.7,-31.4,31.1,38.6,-47.6,45.1*,nt,25.4,-25.2
CC(=O)N1CCc2cc(NC(=O)C3(C)CCN3Cc3ccccc3Cl)ccc21 (configuration not stated),4.8,nt,6.1,-8.1,nt,-37.0,nt,nt,nt
Cc1c(C)n(CC(O)CN2CCCCC2)c2ccccc12 (configuration not stated),-11.9,-8.3,-13.4,-11.3,1.1,17.6,nt,nt,nt
CCc1ccccc1Oc1nc(NCc2ccccc2)nc2ccsc12,10.5,nt,9.8,17.8,nt,22.7,nt,nt,nt
CCOC(=O)c1ccc(NC(=O)Cn2ncc(Cl)c(Cl)c2=O)cc1,-94.7*,103.4*,89.2*,104.4*,-28.3,89.3*,103.2*,97.8*,104.8*
SMILES,KKLEB tox,MITF TRPM1 inh,CF NFkB block,Peg3 prom inh,EBV LMP1 NFkB,HIF-2a inh,Mdm2 MdmX conf,HIF-2a inh conf,HIF-1a counter
COc1cc(/C=C2/CC/C(=C/c3ccc(O)c(OC)c3)C2=O)ccc1O,-23.2,13.9,44.3,-33.7,-0.6,-19.0,nt,nt,nt
Cc1c(Nc2cc(Cl)c3nonc3c2[N+](=O)[O-])c(=O)n(-c2ccccc2)n1C,-55.6*,101.8*,94.0*,104.7*,10.4,98.1*,103.2*,98.5*,104.6*
COC(=O)C1CCN(C(=O)COC(=O)c2n[nH]c3ccccc23)CC1,6.9,-19.1,-3.6,-45.3,-3.9,-10.6,nt,nt,nt
COc1cc2c3nnc(-c4ccc(F)cc4)c-3cn(Cc3ccccc3)c2cc1OC,10.7,nt,-347.9,103.5*,-157.8,-23.8,103.2*,nt,nt
O=C(C=Cc1ccc2c(c1)OCO2)C1CC1,3.3,nt,12.2,-182.1,-12.8,-96.0,nt,nt,nt
O=C(CCl)N=c1sccn1Cc1ccccc1Cl,-67.9*,23.5,77.9*,24.0,6.4,8.4,102.7*,nt,nt
CC(=O)N1CCN(C2c3cccc4cccc(c34)C2NS(=O)(=O)c2ccccc2)CC1 (configuration not stated),-2.5,3.3,-3.9,17.2,-3.3,-2.4,nt,nt,nt
Cc1csc(SCC(=O)Nc2ccccc2C)n1,0.7,-4.5,4.3,-20.4,1.3,-34.4,nt,nt,nt
COc1ccc(-c2nnn(Cc3ccccc3)n2)cc1OC,-6.0,-25.2,-10.7,-27.7,1.8,-70.8,nt,nt,nt
